This is a sample that favours compounds with a hit; in the whole collection about 6.1% have one here.
D1 ag = human D1 receptor agonism. 1% of 360,000 active. activation, % at 2 µM. HEK293 T-REx D1 cells, calcium flux, agonist mode. P21728; in the data active means activation above about 30%; further: 0% is about no effect
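Inducible HEK293 T-REx D1 cells, force-coupled to calcium signalling, were plated at 4000 cells/well with tetracycline and held overnight at 30 C. After no-wash calcium dye loading, compound-evoked calcium rise over 180 s flagged agonists.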
D1 antagonist = human D1 dopamine receptor antagonism; P21728; HEK293 TREx D1 cells, calcium flux, dopamine EC80; hits give low values; activity change, negative = inhibition, % at 10 µM; 3.2% of 360,000 active; in the data active means activity change below about -30%; further: on the % scale 0 is the no-effect control and ±100 the full control effect
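Allosteric or orthosteric antagonism assessed as attenuation of the calcium response to EC80 dopamine, added 180 s after compound, in induced HEK293 Trex D1 cells loaded with no-wash calcium dye.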
D3 antag = antagonists of human D3 dopamine receptor; P35462; D3R cells, DiscoveRx beta-arrestin luminescence, antagonist mode; hits give low values; max response, negative = inhibition, %; AID 652054; 2.5% of 360,000 active; in the data active means max response below about -50%; inconclusive means no clear call, values can overlap the other calls; further: on the % scale 0 is the no-effect control and ±100 the full control effect
Target sequence (P35462 whole entry, looked up): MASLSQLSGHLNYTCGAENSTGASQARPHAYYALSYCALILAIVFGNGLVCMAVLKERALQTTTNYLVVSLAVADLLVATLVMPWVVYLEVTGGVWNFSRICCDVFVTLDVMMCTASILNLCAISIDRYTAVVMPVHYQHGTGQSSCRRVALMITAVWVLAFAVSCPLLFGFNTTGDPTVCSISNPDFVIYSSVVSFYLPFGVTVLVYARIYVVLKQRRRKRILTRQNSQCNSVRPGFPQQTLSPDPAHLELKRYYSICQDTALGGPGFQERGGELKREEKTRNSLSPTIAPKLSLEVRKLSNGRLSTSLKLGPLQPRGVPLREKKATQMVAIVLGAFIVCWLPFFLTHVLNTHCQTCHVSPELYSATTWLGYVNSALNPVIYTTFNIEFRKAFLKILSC
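Cells expressing the human receptor were seeded at 1500 cells/well, incubated overnight at 37 degrees C in 5% CO2, then exposed to library compounds with dopamine controls for 90 minutes at 37 degrees C before luminescent detection.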
D1 PAM = human D1 dopamine receptor positive modulation; potentiation, % at 10 µM; P21728; 0.036% of 360,000 active; AID 504651; HEK293 TREx D1 cells, calcium flux, dopamine EC20 potentiation; in the data active means potentiation above about 30%; further: 0% is about no effect
D3 ag = agonists of human D3 dopamine receptor. D3R DiscoveRx beta-arrestin cells, luminescence, 90 min. max activation, %. 0.58% of 410,000 active. AID 652048. P35462; in the data active means max activation above about 30%; further: 0% is about no effect
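Cells at 1500/well, incubated overnight, then treated with pinned compounds (dopamine as control) for 90 min at 37 degrees C. DiscoveRx reagent added for 30 - 60 minutes at room temperature; luminescence read.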
Starred values were filed as active, the others as inactive; ? = inconclusive; . = no result shown.

SMILES	D1 ag	D1 antagonist	D3 antag	D1 PAM	D3 ag
O=C(CNc1ccc2c(c1)OCO2)N/N=C\c1cn(Cc2ccccc2)c2ccccc12	2	-9	0	-5	-4
CC(=O)N1N=C(c2cccs2)CC1c1cccc([N+](=O)[O-])c1 (configuration not stated)	-2	.	-60*	-2	-12
O=C(NC(c1ccc(Cl)cc1)c1cnccn1)C1CCN(Cc2ccc(Oc3ccccc3)cc2)CC1 (configuration not stated)	.	.	?	.	-12
CCc1nc(SCCO)c2oc3ccccc3c2n1	2	-2	-24	0	0
CCOc1ccc(OCCSc2nc3ccccc3[nH]2)cc1	7	-18	-13	-6	2
COCCOC(=O)C1=C(C)NC(=O)N(C(C)=O)C1c1ccc(Cl)cc1 (configuration not stated)	16	0	-102*	-2	-7
CCO/N=C(/C)c1c(O)cc(C(C)(C)C)n(-c2ccccc2)c1=O	1	16	-3	-5	6
CCCC(=O)OC[C@@H](OC(=O)CCC)[C@@H](OC(=O)CCC)[C@H](Cn1c2nc(=O)[nH]c(=O)c-2nc2cc(C)c(C)cc21)OC(=O)CCC	.	.	.	.	6
COc1ccc(C2=NO[C@@H]3C(=O)N(C4CCCCC4)C(=O)[C@H]23)cc1OC	26	-35*	0	-7	12
CCCCCn1c(=O)[nH]c2cc(C(=O)N3CCN(c4cc(Cl)ccc4C)CC3)ccc2c1=O	2	3	.	0	3
COc1cccc(NC(=O)NNC(=O)CCc2ccc(O)c(O)c2)c1	7	0	-19	0	67*
CC(=O)Nc1ccccc1OCc1cc(=O)n2c3c(sc2n1)CCCC3	0	-14	.	-5	60*
Cc1ccc2nc(CSc3nnc(NC(=O)COc4ccccc4F)s3)cc(=O)n2c1	-1	-4	.	-2	58*
Cc1cc(NC(=O)CCCS(=O)(=O)c2nc(-c3cccs3)cc(C(F)(F)F)n2)no1	6	-2	-106*	-7	-11
COc1cc(NC(=O)CCNS(=O)(=O)c2ccc3c(c2)CCN3C(=O)C2CC2)cc(OC)c1	0	4	.	-4	-6
c1ccc(Nc2c(-c3c[nH]c4ccccc34)nc3ccccn23)cc1	-1	-6	.	-1	2
O=C1CC(Cc2ccccc2)C(=O)N1CCc1ccc2c(c1)OCO2 (configuration not stated)	2	-8	0	3	-1
OCC1(Cc2ccc(F)cc2F)CCCN(Cc2ccc(Cl)cc2)C1 (configuration not stated)	3	-1	-83*	-4	-21
O=C(Nc1ccc(Oc2ccccc2)cc1)C1CCCO1 (configuration not stated)	0	0	-79*	-9	-4
COc1cc(OC)nc(C(NC(=O)C2CCN(Cc3ccc(Oc4ccccc4)cc3)CC2)c2ccccc2C)n1 (configuration not stated)	.	.	-28	.	-12
CCOc1ccc(NS(=O)(=O)c2c(C)nc3sc(C)c(C)n3c2=O)cc1	10	-3	.	5	9
CCCOC(=O)c1ccc2c(c1)C(=O)N(c1ccccc1)C2=O	7	-35*	22	-4	3
O=C(Cc1ccc(-c2ccccc2)cc1)Nc1ccccc1	33*	-12	-7	4	-2
O=C1/C(=C/c2ccncc2)Cc2ccccc21	0	11	-5	-5	1
Cc1cc(C)cc(NCc2cc3c(cc2[N+](=O)[O-])OCO3)c1	3	-33*	-28	-2	-18
SMILES	D1 ag	D1 antagonist	D3 antag	D1 PAM	D3 ag
CC(=O)Nc1ccc(OCC(O)Cn2cccn2)cc1 (configuration not stated)	1	-35*	-28	3	2
CCOC(=O)C1CCCN(CC(=O)c2ccc(F)cc2)C1 (configuration not stated)	3	7	-66*	-6	-14
Cc1onc(-c2ccccc2)c1C(=O)OCC(=O)Nc1cccc(Cl)c1	47*	2	5	.	2
Nc1ccc2nc(-c3ccccc3)[nH]c2c1	3	-6	11	0	1
C=C1C(=O)O[C@H]2[C@H]1[C@H](OC(=O)/C(C)=C\C)C[C@]1(CO1)[C@@H]1[C@H](OC(C)=O)C=C(C)[C@]21O	.	.	0	.	5
Cn1c(=O)n(C)c2cc(N3CCOCC3)c(NC(=O)c3ccccc3Br)cc21	-1	-43*	.	-2	-7
Cc1ccc(CNc2oc(-c3ccco3)nc2C#N)cc1	2	-37*	5	-7	-2
CCN(CC)c1nn2c(=O)c(C(=O)NCc3cccc(OC)c3OC)cnc2s1	0	3	.	-3	0
CCCC(C(=O)Nc1ccc(S(=O)(=O)N2CCOCC2)cc1)c1ccccc1 (configuration not stated)	37*	-7	-8	-1	0
CCOC(=O)c1ccc(NC(=O)C2CCCN(c3ccc(Sc4ccc(C)cc4)nn3)C2)cc1 (configuration not stated)	4	-2	.	4	-7
CC[N+](CC)(CC)CCOC(=O)C(C1CCCC1)C1CCCC1	.	.	.	.	1
Cc1ccc(C)c(OCCn2cc(C(=O)O)c3ccccc32)c1	4	-40*	?	-11	-9
Cn1cc(C(=O)O)c(=O)c2cc(S(=O)(=O)N3CCCCC3)ccc21	-3	-22	.	0	-17
Oc1ccccc1C1=NOC(O)(C(F)F)C1 (configuration not stated)	3	-24	-66*	-10	-3
CCCCn1c(=O)nc2n(-c3ccc(Br)cc3)c3ccccc3cc-2c1=O	-1	-12	.	-1	-3
COc1cc(Nc2c3ccccc3nc3ccccc23)cc(OC)c1OC	3	6	-15	-1	-13
O=S1(=O)CC/C(=N/Nc2ccccn2)c2cc(F)ccc21	0	0	-9	-1	-10
Cc1cccc(Oc2nccc(C(F)(F)F)c2C(=O)Nc2ccc(F)cc2F)c1	3	-54*	0	3	-2
Cc1cc(C)c2c(N)c3cccc(C)c3nc2n1	54*	5	-19	2	3
CCOc1cc(/C=C2\N=C(SC)SC2=O)cc([N+](=O)[O-])c1OC(C)=O	1	3	-14	0	0
CN(Cc1nc2ccccc2c(=O)[nH]1)C(=O)c1cc(C2CC2)nn1-c1ccccc1	4	25	-60*	.	2
CN(C)CCCNc1cc(N2CCN(C3CCCCC3)CC2)c2noc3c2c1C(=O)c1ccccc1-3	2	7	.	-1	-19
Cc1cc(Cl)ccc1OCC(=O)Nc1c(Cl)ccc2nsnc12	0	-9	.	2	-15
CCc1ccccc1NC(=O)c1nnn(Cc2ccc(Cl)cc2)c1N	56*	-2	.	-1	-8

Screening results from PubChem.
